These results are taken from PubChem BioAssay AID434970 (Sanford-Burnham Center for Chemical Genomics, 2010).

SMILES strings stand for the structures. The whole screen tested about 11,000 compounds, of which about 310 (2.8%) were called active. Cut-off read from the data, not from the text of the source: active = activity change below about -85%; inactive = the rest. The list comes from a sample in which actives are over-represented; it also holds similar structures and randomly drawn compounds.

This assay concerns intestinal alkaline phosphatase [Mus musculus]. Kind of assay: mouse intestinal phosphatase enzyme activation – biochemical, luminescence, single concentration, confirmation (AID 434970). Conditions: purified mouse IAP, CDP-Star luminescence, 30 min, at 10 µM; activation factor: measured here: IAP activation factor, stronger effect = higher value; activity change, negative = activation: stronger effect = lower value.
On to `COc1ccc(C)cc1NC(=O)C1C2C=CC(C2)C1C(=O)O` (centres undefined), for which the activation factor was 0.955 and the activity change, negative = activation was 4.55% (inactive).
Regarding `COc1cccc(N=c2oc3ccc(OC)cc3cc2-c2nc3ccccc3[nH]2)c1`, the activation factor came out at 1.03 and the activity change, negative = activation was -2.7% (inactive).
Take `O=C(Nc1ccc(Cl)c(Cl)c1)Nc1cc(S(=O)(=O)N2CCOCC2)ccc1N1CCCC1`: the activation factor is 2.53 and the activity change, negative = activation is -153% (active).
`O=C(CSc1nnc(Cn2nnc3ccccc32)o1)Nc1ccc(Cl)cc1`: the activation factor stood at 0.985 and the activity change, negative = activation is 1.5% (inactive).
For the compound `O=C(CC1Sc2ccccc2NC1=O)OCC(=O)N1CCc2ccccc21` (centres undefined), the activation factor was 1.11 and the activity change, negative = activation was -10.6% (inactive).
Consider `CC(C)c1ccc(NC(=O)NC(C)c2ccc3c(c2)OCO3)cc1` (centres undefined), for which the activation factor was 3.31 and the activity change, negative = activation is -231% (active).
Take `CCOn1c(=O)c(-c2ccc(Cl)cc2)[n+]([O-])c2ccccc21`: the activation factor amounted to 0.944 and the activity change, negative = activation is 5.65% (inactive).
Taken in the same sequence, the figures for `COCC(=O)NC1CC2CCCC(C1)N2Cc1ccccc1` (centres undefined) were 1.08 and -8.2% (inactive).
For `CC(C)(C)c1ccc(NC(=O)Nc2ccc(F)cc2)cc1`, the activation factor stood at 1.65 and the activity change, negative = activation is -65.3% (inactive).
On to `Cc1ccc(C(C)NC(=S)NCc2ccc(F)cc2)c(C)c1` (centres undefined), for which the activation factor turned out to be 1.39 and the activity change, negative = activation was -38.5% (inactive).
Consider `CCc1cccc(CC)c1NC(=O)CSc1nc2ccc(N3C(=O)C4C5C=CC(C5)C4C3=O)cc2s1` (centres undefined), for which the activation factor stood at 0.959 and the activity change, negative = activation is 4.1% (inactive).
Turning to `COC(=O)c1ccc(NC(=O)Nc2ccc(C)cc2)cc1`, the activation factor was 2.15 and the activity change, negative = activation was -115% (active).
The like results for `COC(=O)CC1C(=O)NCCN1C(=O)Nc1ccccc1` (centres undefined) were, in that order, 0.938 and 6.25% (inactive).
The like results for `C#CCOCCOCCOCCNc1nc(N2CCN(C(=O)CCCCCCCCCCNC(=O)Cn3cc(C[C@@H](C)O)nn3)CC2)nc(N2CCN(C(=O)CCCCCCCCCCNC(=O)[C@@H](CCSC)n3cc(CCO)nn3)CC2)n1` were, in that order, 1.97 and -96.8% (active).
As to `O=C(Nc1ccc2c(c1)CCC2)Nc1ccccc1F`, the activation factor amounted to 1.69 and the activity change, negative = activation is -68.5% (inactive).
On to `Cc1ccccc1-n1nc(C(=O)O)c(C)c(C#N)c1=O`, for which the activation factor amounted to 0.98 and the activity change, negative = activation was 2.05% (inactive).
Turning to `OCCCN1c2ccccc2Nc2nnc(-c3ccccc3)cc21`, the activation factor worked out at 3.08 and the activity change, negative = activation is -208% (active).
As to `CCSc1cc(C2C(C(=O)OC)=C(C)NC3=C2C(=O)CCC3)c(C)o1` (centres undefined), the activation factor was 0.954 and the activity change, negative = activation was 4.65% (inactive).
Regarding `CC(=O)NC1CC2CCCC(C1)N2C(=O)Nc1ccc(Cl)c(C(F)(F)F)c1` (centres undefined), the activation factor was 1.13 and the activity change, negative = activation is -13% (inactive).
Taken in the same sequence, the figures for `COc1ccccc1[C@H]1C(c2ccccc2)=NN(c2ccccc2)[C@@H]1CO` were 1.99 and -99.2% (active).
Regarding `CCc1ccc(NC(=S)NC2CC3CCCC(C2)N3Cc2cccs2)cc1` (centres undefined), the activation factor turned out to be 1.88 and the activity change, negative = activation is -87.8% (inactive).
In the case of `O=C(CSc1nc2cccnc2n1Cc1ccccc1)N1CCCC1`, the activation factor was 1.07 and the activity change, negative = activation is -7.2% (inactive).
As to `O=C(Nc1ccc(Cl)cc1)Nc1cc(S(=O)(=O)N2CCOCC2)ccc1N1CCCC1`, the activation factor was determined as 2.15 and the activity change, negative = activation was -116% (active).
Regarding `CC(C)c1ccc(NC(=O)NC2CCN(CC(=O)Nc3cccc4ccccc34)CC2)cc1`, the activation factor was 3.72 and the activity change, negative = activation is -272% (active).
Consider `O=C(O)CCN(CCC(=O)O)c1ccccc1`, for which the activation factor stood at 1.02 and the activity change, negative = activation is -1.9% (inactive).
As for `Cc1cc(C(F)F)nn1CC(=O)N1CCSCC1`, the activation factor worked out at 0.984 and the activity change, negative = activation was 1.65% (inactive).
Taken in the same sequence, the figures for `Cc1nn(Cc2ccc(Cl)c(Cl)c2)c(C)c1NC(=O)c1cn(-c2ccccc2)nc1-c1ccccc1` were 2.62 and -162% (active).
As to `COc1ccc(C2=NOC(Cn3nc(-c4ccccc4)cc3C(=O)NCc3cccs3)C2)cc1` (centres undefined), the activation factor was 1.82 and the activity change, negative = activation was -81.5% (inactive).
For `CCCN(/C=N/c1sc2c(c1C#N)CCCCC2)CCC`, the activation factor turned out to be 0.953 and the activity change, negative = activation is 4.7% (inactive).
`Cc1ccc(N2C(=O)/C(=C/c3ccco3)SC2=S)cc1`: the activation factor was determined as 0.396 and the activity change, negative = activation was 60.5% (inactive).
As for `CC[C@]12c3[nH]c4ccc(Cl)cc4c3CCN1C(=O)[C@@H](CC(=O)NCCC1=CCCCC1)C[C@@H]2C(=O)N1CCN(C(=O)c2ccco2)CC1`, the activation factor is 1.08 and the activity change, negative = activation was -8.45% (inactive).
Taken in the same sequence, the figures for `O=C(NCC1CCN(Cc2cccc(Cl)c2)CC1)Nc1ccc(Cl)cc1` were 1.9 and -89.5% (inactive).
The like results for `O=C(NCc1ccc2c(c1)OCO2)c1cccnc1` were, in that order, 1.13 and -13% (inactive).
On to `O=C(COc1c(F)c(F)cc(F)c1F)NC(=O)NC1CCCC1`, for which the activation factor was 1.08 and the activity change, negative = activation was -7.8% (inactive).
In the case of `CN(C)S(=O)(=O)n1cnc(-c2ccccc2)c1-c1ccccc1`, the activation factor was found to be 1.06 and the activity change, negative = activation is -5.85% (inactive).
With `O=C(CSc1ncn[nH]1)NCCc1ccccc1`, the activation factor stood at 1.1 and the activity change, negative = activation was -10.3% (inactive).
As to `CCOC(=O)N1CCN(C(=O)Cn2c(C)cc3ccccc3c2=O)CC1`, the activation factor came to 1.12 and the activity change, negative = activation was -11.8% (inactive).
For the compound `O=C(COc1ccccc1Cl)OCC(=O)N1CCN(S(=O)(=O)c2ccccc2)CC1`, the activation factor is 0.883 and the activity change, negative = activation was 11.7% (inactive).
Take `Fc1cccc(NC(=S)NCc2ccccc2Cl)c1`: the activation factor came to 1.27 and the activity change, negative = activation is -27.2% (inactive).
`Cc1cccc(CN2CCC(CNC(=O)CCNC(=O)Cn3ccc4ccccc4c3=O)CC2)c1`: the activation factor was 0.974 and the activity change, negative = activation was 2.6% (inactive).
As to `O=C(Nc1cc(Cl)cc(Cl)c1)C1CCC(=O)N1Cc1ccccc1Cl` (centres undefined), the activation factor came to 1.71 and the activity change, negative = activation was -70.5% (inactive).
As to `CCOC(=O)Cn1c(=O)c(-c2ccccc2NCc2ccccc2)nc2ccccc21`, the activation factor came to 0.764 and the activity change, negative = activation was 23.5% (inactive).
